PubChem BioAssay
A number with no mark means an inactive call. For some assays here: Measured potencies and affinities stand elsewhere. Active and inactive are the calls of the source. Unless noted, the rule behind the calls is not given here.

Key:
[1] = antimalarial activity against Dd2 strain (AID 2302;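 active = growth inhibition above 50% at the single 2 µM test dose, taken to imply half-maximal potency below 2 µM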;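 note: 0% = DMSO untreated growth and 100% = chloroquine plus artemisinin killed control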); conditions: P. falciparum Dd2 in RBCs, LDH growth readout, 72 h; at 2 µM; hits give high values
[2] = HepG2 cytotoxicity, primary screen, cytotoxicity control for P. falciparum antimalarial project, cell-based, ATP luminescence (AID 2303;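 active = inhibition above 50%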;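 note: 0% = DMSO wells and 100% = digitonin-killed cells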); conditions: HepG2 viability, 24-48 h, at 10 µM, hits give high values
[3] = biological target: L-lactate dehydrogenase (Plasmodium falciparum (isolate CDC / Honduras)) (UniProt Q27743); test: PfLDH activity inhibition – cell lysate, 3D7 strain, counter-screen for P. falciparum growth inhibition project (AID 2304);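 note: 0% = vehicle and 100% = reference inhibitor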; conditions: P. falciparum 3D7 crude extract, LDH APAD/NBT absorbance; at 2 µM; hits give high values
L-lactate dehydrogenase (Plasmodium falciparum (isolate CDC / Honduras)), sequence (Q27743 whole entry, looked up): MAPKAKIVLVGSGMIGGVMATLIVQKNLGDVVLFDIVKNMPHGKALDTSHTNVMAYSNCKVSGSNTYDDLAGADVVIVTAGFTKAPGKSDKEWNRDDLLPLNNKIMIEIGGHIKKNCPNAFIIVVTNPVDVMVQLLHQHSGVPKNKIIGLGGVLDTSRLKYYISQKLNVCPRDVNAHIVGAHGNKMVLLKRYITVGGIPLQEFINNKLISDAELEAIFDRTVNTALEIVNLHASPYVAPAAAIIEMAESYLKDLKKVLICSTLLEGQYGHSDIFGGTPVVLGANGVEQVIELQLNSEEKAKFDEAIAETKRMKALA

[4] = inhibition of 3D7 malaria parasite growth – strain 3D7 (AID 2306);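 note: 0% = DMSO wells and 100% = chloroquine plus artemisinin control wells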; conditions: P. falciparum 3D7 erythrocytic growth, LDH absorbance, 72 h; at 2 µM; hits give high values
[5] = biological target: Calcium-dependent protein kinase 1 (Plasmodium falciparum (isolate 3D7)) (UniProt P62344); test: PfCDPK1 kinase inhibitors, biochemical, TCAMS library (AID 1159585; cut-off not given, nearly all actives have IC50 up to about 0.98 µM;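 note: inhibitors leave more ATP so luminescence rises with inhibition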); conditions: recombinant PfCDPK1, Kinase-Glo ATP depletion luminescence
Calcium-dependent protein kinase 1 (Plasmodium falciparum (isolate 3D7)), sequence (P62344 whole entry, looked up): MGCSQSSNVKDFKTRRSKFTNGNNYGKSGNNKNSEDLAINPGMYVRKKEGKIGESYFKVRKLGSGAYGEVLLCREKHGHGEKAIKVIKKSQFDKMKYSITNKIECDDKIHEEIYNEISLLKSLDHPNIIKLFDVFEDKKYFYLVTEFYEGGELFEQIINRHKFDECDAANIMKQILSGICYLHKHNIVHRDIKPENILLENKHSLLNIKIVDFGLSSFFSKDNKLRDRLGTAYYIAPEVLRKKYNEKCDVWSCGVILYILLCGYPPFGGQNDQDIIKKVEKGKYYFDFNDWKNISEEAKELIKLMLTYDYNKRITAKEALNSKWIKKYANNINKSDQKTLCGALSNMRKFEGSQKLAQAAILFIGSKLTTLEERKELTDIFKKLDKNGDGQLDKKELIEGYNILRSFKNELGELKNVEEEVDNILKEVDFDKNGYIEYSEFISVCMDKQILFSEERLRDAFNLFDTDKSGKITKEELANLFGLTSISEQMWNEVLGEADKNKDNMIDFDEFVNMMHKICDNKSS

[6] = biological target: Plasmodium falciparum protein kinase 6 (PK6, PF3D7_1337100) (UniProt Q8IDW1); test: PfPK6 kinase inhibitors, biochemical, TCAMS library (AID 1159586); conditions: recombinant PfPK6, Kinase-Glo ATP depletion luminescence
Plasmodium falciparum protein kinase 6 (PK6, PF3D7_1337100), sequence (Q8IDW1 1-305): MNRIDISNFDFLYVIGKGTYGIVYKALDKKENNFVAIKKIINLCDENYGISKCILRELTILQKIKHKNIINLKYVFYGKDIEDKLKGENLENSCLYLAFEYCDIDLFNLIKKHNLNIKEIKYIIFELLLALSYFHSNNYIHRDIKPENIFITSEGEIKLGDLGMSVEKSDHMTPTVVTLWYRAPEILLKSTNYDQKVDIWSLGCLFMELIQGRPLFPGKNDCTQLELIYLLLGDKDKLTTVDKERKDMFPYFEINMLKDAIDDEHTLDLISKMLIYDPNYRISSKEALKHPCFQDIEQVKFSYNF

[7] = biological target: Protein kinase 7 (PK7), Plasmodium falciparum 3D7 (PF3D7_0213400) (UniProt Q7YTF7); test: inhibition of Plasmodium PK7 catalytic activity – biochemical, TCAMS antimalarial set, Kinase-Glo luminescence (AID 1159587); conditions: recombinant PfPK7, Kinase-Glo ATP depletion luminescence
Protein kinase 7 (PK7), Plasmodium falciparum 3D7 (PF3D7_0213400), sequence (Q7YTF7 1-343): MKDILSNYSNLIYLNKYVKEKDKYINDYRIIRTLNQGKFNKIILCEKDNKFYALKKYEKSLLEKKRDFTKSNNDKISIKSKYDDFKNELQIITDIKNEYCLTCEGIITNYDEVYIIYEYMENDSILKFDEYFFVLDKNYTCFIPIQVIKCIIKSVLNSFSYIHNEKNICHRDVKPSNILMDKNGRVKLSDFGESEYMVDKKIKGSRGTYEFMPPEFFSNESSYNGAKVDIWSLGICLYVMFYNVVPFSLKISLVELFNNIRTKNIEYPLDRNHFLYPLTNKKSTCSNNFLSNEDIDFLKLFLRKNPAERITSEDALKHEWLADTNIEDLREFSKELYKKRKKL

[8] = biological target: Calcium-dependent protein kinase 4 (Plasmodium falciparum (isolate 3D7)) (UniProt Q8IBS5); test: PfCDPK4 kinase inhibitors, biochemical, TCAMS library (AID 1159588; cut-off not given, nearly all actives have IC50 up to about 0.91 µM); conditions: recombinant PfCDPK4, Kinase-Glo ATP depletion luminescence
Calcium-dependent protein kinase 4 (Plasmodium falciparum (isolate 3D7)), sequence (Q8IBS5 whole entry, looked up): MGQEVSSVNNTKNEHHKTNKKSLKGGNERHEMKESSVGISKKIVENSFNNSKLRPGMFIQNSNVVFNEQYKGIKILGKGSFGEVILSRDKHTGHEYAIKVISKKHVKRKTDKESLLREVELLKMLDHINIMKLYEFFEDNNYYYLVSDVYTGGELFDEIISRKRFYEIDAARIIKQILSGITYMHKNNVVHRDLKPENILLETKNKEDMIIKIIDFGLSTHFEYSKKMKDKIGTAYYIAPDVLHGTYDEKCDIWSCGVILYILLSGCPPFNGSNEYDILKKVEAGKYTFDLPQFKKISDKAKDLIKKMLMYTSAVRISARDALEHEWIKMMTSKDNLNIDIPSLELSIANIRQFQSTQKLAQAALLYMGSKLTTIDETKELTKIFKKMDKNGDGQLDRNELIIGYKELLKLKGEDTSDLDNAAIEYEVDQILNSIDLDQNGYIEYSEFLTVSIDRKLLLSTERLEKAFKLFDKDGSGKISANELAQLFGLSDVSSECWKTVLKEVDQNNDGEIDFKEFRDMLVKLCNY

| SMILES | growth inhibition [1] | inhibition [2] | inhibition [3] | growth inhibition [4] | outcome [5] | outcome [6] | outcome [7] | outcome [8] |
| --- | --- | --- | --- | --- | --- | --- | --- | --- |
| CCOC(=O)N(C)/N=C/[C@H](CCc1ccccc1)NC(=O)[C@H](CC(C)C)NC(=O)c1cc2cccc(OC)c2o1 | 70% (active) | 2% | 1% | 86% (active) | inactive | inactive | inactive | inactive |
| Cc1ccc2[nH]c(-c3ccccc3N)cc2c1 | 8% | 11% | 8% | 97% (active) | inactive | inactive | inactive | inactive |
| C=CCc1ccc(C[C@H](NC(=O)OC(C)(C)C)C(=O)OC)cc1 | 98% (active) | 77% (active) | 4% | 98% (active) | inactive | inactive | inactive | inactive |
| c1ccc(COc2ccc(Nc3ncnc4cnc(-c5ccc(CN6CCCCC6)o5)cc34)cc2)cc1 | 13% | -14% | -5% | 90% (active) | inactive | inactive | inactive | inactive |
| Cc1cccc2[nH]c(-c3ccc(-c4cccc(NC(=O)C(=O)c5cccn5C)c4)cc3)nc12 | 17% | 30% | 3% | 98% (active) | inactive | inactive | inactive | inactive |
| NC(=O)c1c(Cl)nc2ccccc2c1Cl | -2% | 2% | -2% | 91% (active) | inactive | inactive | inactive | inactive |
| Cc1cc(OCCCNc2nc(NCCc3ccc(O)cc3)nc(N3CCNCC3)n2)c(Cl)c(C)c1Cl | 8% | 54% (active) | 5% | 99% (active) | inactive | inactive | inactive | inactive |
| O=C(Nc1ccc(SC(F)(F)F)cc1)Nc1ccnc2ccccc12 | 42% | 26% | -2% | 95% (active) | inactive | inactive | inactive | inactive |
| N#Cc1cccc(C(=O)N2CCOC(CCN3CCC(c4ccccc4)CC3)(c3ccc(Cl)c(Cl)c3)C2)c1 (stereo not given) | 49% | 51% (active) | 0% | 87% (active) | inactive | inactive | inactive | inactive |
| Oc1ccc(CN2CCC(NCc3cccc(C(F)(F)F)c3)CC2)cc1 | 64% (active) | 10% | 5% | 101% (active) | inactive | inactive | inactive | inactive |
| Cc1cc(OCCCN2CCC(NS(=O)(=O)c3ccc(C(F)(F)F)cc3)CC2)c2ccccc2n1 | 24% | 12% | 1% | 95% (active) | inactive | inactive | inactive | inactive |
| CC(C)(C)c1ccc(CN2CCCCC(NC(=O)c3cc(-c4cccc(F)c4)cs3)C2)cc1 (stereo not given) | 84% (active) | 8% | -3% | 98% (active) | inactive | inactive | inactive | inactive |
| CCc1c(C(=O)NC2CCC(N3CCC(c4ccccc4C)CC3)CC2)[nH]c2ccc(Br)cc12 (stereo not given) | 99% (active) | 81% (active) | -5% | 101% (active) | inactive | inactive | inactive | inactive |
| O=C(C=Cc1cccc(F)c1)NC1CCC(CCN2CCc3ccc(-c4cnccn4)cc3CC2)CC1 (stereo not given) | 67% (active) | 51% (active) | -1% | 100% (active) | inactive | inactive | inactive | inactive |
| c1cc(CN2CCCCC2)cc(-c2ccc(-c3nc4ccccc4[nH]3)s2)c1 | 100% (active) | 11% | 2% | 101% (active) | inactive | inactive | inactive | inactive |
| CCC(C)CN1C(=O)C(c2ccccc2)(c2ccccc2)N=C1N (stereo not given) | 79% (active) | 11% | 4% | 98% (active) | inactive | inactive | inactive | inactive |
| CCc1cc2c(Sc3nc4ccccc4[nH]3)ncnc2s1 | 98% (active) | 6% | 2% | 97% (active) | inactive | inactive | inactive | inactive |
| COc1ccc(C2CCN(CCN3CCC(NC(=O)c4ccc(-c5cccc(C(F)(F)F)c5C(F)(F)F)cc4)CC3)CC2)c(OC)c1 | 61% (active) | 35% | -4% | 102% (active) | inactive | inactive | inactive | inactive |
| CCC(CC)CN1C(=O)C(C)(c2ccccc2)N=C1N (stereo not given) | 11% | 1% | -2% | 84% (active) | inactive | inactive | inactive | inactive |
| c1ccc(CNc2nc(NCCc3cnc[nH]3)nc(N3CCCC4CCCCC43)n2)cc1 (stereo not given) | 100% (active) | -6% | -3% | 98% (active) | inactive | inactive | inactive | inactive |

| SMILES | growth inhibition [1] | inhibition [2] | inhibition [3] | growth inhibition [4] | outcome [5] | outcome [6] | outcome [7] | outcome [8] |
| --- | --- | --- | --- | --- | --- | --- | --- | --- |
| CN1CCOc2ccc(Nc3nnc(-c4cccc(-c5cccnc5)c4)o3)cc2C1 | 100% (active) | -4% | -1% | 100% (active) | inactive | inactive | inactive | inactive |
| CCCC(C)NC(=O)[C@H](CC1CCCCC1)NC(=O)c1ccc(O)c(-c2ccc(OC)cc2)c1 (stereo not given in full) | 37% | 3% | 1% | 89% (active) | inactive | inactive | inactive | inactive |
| CN(C)Cc1ccc(-c2cc3c(Nc4ccc(OCc5cccc(F)c5)c(Cl)c4)ncnc3s2)[nH]1 | 84% (active) | 8% | -1% | 100% (active) | inactive | inactive | inactive | inactive |
| Nc1c(Cl)cc(C(O)CNCCCCCOCCCc2ccc(O)c3ncccc23)cc1Cl (stereo not given) | 12% | 65% (active) | -4% | 90% (active) | inactive | inactive | inactive | inactive |
| COc1ccc(CC2(c3ccc(F)cc3)N=C(N)N(CCCc3ccccc3)C2=O)cc1 (stereo not given) | 97% (active) | 38% | 0% | 99% (active) | inactive | inactive | inactive | inactive |
| O=[N+]([O-])c1cc(C(c2ccc(O)c([N+](=O)[O-])c2)C(Cl)(Cl)Cl)ccc1O | 98% (active) | 2% | 3% | 93% (active) | inactive | inactive | inactive | inactive |
| CCN1CCN(c2ccc(Nc3c4ccccc4nc4ccccc34)cc2)CC1 | 100% (active) | 24% | -2% | 99% (active) | inactive | inactive | inactive | inactive |
| CO/C(=C\C=C\c1cc2cc(Cl)c(Cl)cc2[nH]1)C(=O)NCCCN1CCCC[C@@H]1C | 83% (active) | 33% | 1% | 99% (active) | inactive | inactive | inactive | inactive |
| O=c1cc(NCCCNC2CCCc3c2cc(Cl)c(Cl)c3Cl)[nH]c2ccccc12 (stereo not given) | 64% (active) | 6% | -10% | 100% (active) | inactive | inactive | inactive | inactive |
| O=C(Nc1ccc(-c2nc3cc4ccccc4cc3[nH]2)cc1)c1cccc(Br)c1 | 89% (active) | 50% (active) | -5% | 101% (active) | inactive | inactive | inactive | inactive |
| Cc1sc(NC(=O)c2ccc([N+](=O)[O-])cc2Cl)c(C(N)=O)c1C | 2% | 2% | 1% | 94% (active) | inactive | inactive | inactive | inactive |
| Nc1nc(N)c2c(ccc3c2ccn3CCCC(F)(F)F)n1 | 34% | 66% (active) | 0% | 97% (active) | inactive | inactive | inactive | inactive |
| COc1cc2nc(C)nc(Nc3cccc(Br)c3)c2cc1OC | 82% (active) | 0% | -8% | 101% (active) | inactive | inactive | inactive | inactive |
| Cn1c(Nc2nnc(C3CC3)s2)nc2cc(Nc3ccnc(Nc4cccc(CS(C)(=O)=O)c4)n3)ccc21 | 83% (active) | -6% | -1% | 97% (active) | inactive | inactive | inactive | inactive |
| NC1=NC2(CCCCC2)N(OCCCCCCc2ccccc2)C(N)=N1 | 69% (active) | 73% (active) | -2% | 100% (active) | inactive | inactive | inactive | inactive |
| O=C(Nc1ccsc1)Nc1cccc(-c2cccc(-c3nc4ccc(F)cc4[nH]3)c2)c1 | 41% | 46% | 2% | 100% (active) | inactive | inactive | inactive | inactive |
| CCn1ccc2c(N3CCCCS3(=O)=O)cc(C(=O)N[C@@H](Cc3ccccc3)[C@H](O)CNC(C)(C)c3cccc(C(F)(F)F)c3)cc21 | 98% (active) | 6% | -4% | 97% (active) | inactive | inactive | inactive | inactive |
| COc1ccccc1CCNc1nc(C)cc(N[C@@H](Cc2ccccc2)C(=O)Nc2ccccc2)n1 | 86% (active) | 30% | 0% | 101% (active) | inactive | inactive | inactive | inactive |
| N#Cc1cccc(Nc2nccc(NCC(O)c3cccc(C(F)(F)F)c3)n2)c1 (stereo not given) | 84% (active) | 4% | -3% | 99% (active) | inactive | inactive | inactive | inactive |
| CC1CCN(Cc2cccc(C(=O)NCc3ccc(F)c(-c4cccc(CN5CCN[C@@H](C)C5)c4)c3)c2)CC1 | 64% (active) | 26% | 2% | 91% (active) | inactive | inactive | inactive | inactive |
